From PubChem
This is a sample that favours compounds with a hit; in the whole collection about 6.8% have one here.
C diff HTS = inhibitors of Clostridium difficile growth; Clostridium difficile clinical isolate growth, OD600, 24 h; hits give low values; growth activity, negative = inhibition, % at 16 µg/mL (by protocol); 0.25% of 86,000 active; AID 1259249;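 active means mean growth activity at or below -80% and every replicate also at or below -80%; inconclusive means mean at or below -80% but some replicate above -80%; inactive means mean growth activity above -80%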;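 further: 0% = DMSO wells and -100% = levofloxacin 16 µg/mL wells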
T cruzi growth-1 = T. cruzi proliferation inhibition; T. cruzi beta-gal in NIH3T3, GalScreen luminescence, 90 h; inhibition, % at 8.34 µM; 5.9% of 77,000 active; AID 624255;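 active means mean inhibition above about 93%, with at least 55% of replicates each passing it, limit read from the data, passing the limit was not always enough; inconclusive means only one of those two conditions holds; inactive means neither condition holds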
Pf Dd2 growth = P. falciparum Dd2 growth inhibition; 2.3% of 94,000 active; activity change, % at 10 µM; SYBR Green, 72 h; hits give low values; in the data active means activity change below about -80%; inconclusive means no clear call, values can overlap the other calls
T cruzi growth-2 = inhibitors of T. cruzi proliferation; AID 651739; T. cruzi beta-gal in NIH3T3, GalScreen luminescence, 90 h; 72% of 5,600 active; shares compounds with T cruzi growth-1; inhibition, % at 8.35 µM;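 active means mean replicate inhibition above about 95% and at least 55% of replicates individually reaching it, limit read from the data; inconclusive means only one of the two criteria is met; inactive means neither criterion is met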
T cruzi growth-3 = inhibitors of T. cruzi proliferation; shares compounds with T cruzi growth-1; T. cruzi beta-gal in NIH3T3, GalScreen luminescence, 90 h; inhibition, % at 2.09 µM; 21% of 5,600 active; AID 651740;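 active means mean inhibition above about 95%, with at least 55% of replicates also reaching it, limit read from the data; inconclusive means meets just one of the two conditions; inactive means meets neither condition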;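 further: plate controls were neutral control median for no effect and positive control median for full effect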
3T3 cytotox = kills mouse NIH/3T3 fibroblasts; cytotoxicity (signal decrease), % at 8.35 µM; AID 651742; NIH/3T3 viability, CellTiter-Glo ATP luminescence, 90 h; 14% of 5,600 active; shares compounds with T cruzi growth-1;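 active means mean signal decrease across replicates above about 35% based on untreated-well scatter, with enough replicates individually passing, limit read from the data; inconclusive means no rule stated though some were filed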;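 further: 0% = median of neutral control wells and 100% = median of positive control wells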
3T3 cytotox 2 = NIH/3T3 (mouse) viability loss; shares compounds with T cruzi growth-1; NIH/3T3 viability, CellTiter-Glo ATP luminescence, 90 h; 56% of 5,600 active; inhibition, % at 24.9 µM;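 active means mean loss of cell viability signal at or above a set limit, and enough replicates individually reaching it; inconclusive means meets only the mean limit or only the replicate share; inactive means meets neither condition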;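 further: 0% = median of neutral control wells and 100% = median of positive control wells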
Active calls of the source: *; u = inconclusive; x = no result given.

SMILES | C diff HTS | T cruzi growth-1 | Pf Dd2 growth | T cruzi growth-2 | T cruzi growth-3 | 3T3 cytotox | 3T3 cytotox 2
COCCNC(=O)[C@@H]1[C@@H](CO)[C@@H]2Cn3c(ccc(-c4ccccc4OC)c3=O)[C@@H]2N1C(=O)C1CCC1 | 2 | x | 45 | x | x | x | x
O=C(Nc1ccccc1F)N1CCCCN2[C@H](C1)[C@H](c1ccc(/C=C/c3ccccc3)cc1)[C@@H]2CO | 41 | 116* | -14 | 110* | 51 | 4 | 47*
C[C@H](CO)N1C[C@H](C)[C@H](CN(C)S(=O)(=O)c2cn(C)cn2)Oc2cc(C#Cc3ccccc3)ccc2S1(=O)=O | 5 | 54 | -72 | x | x | x | x
CC=Cc1ccc2n(c1=O)C[C@@H]1[C@@H](CO)[C@H](C(=O)NC3CCC3)N(Cc3ccncc3)[C@H]21 (mixture of isomers) | -5 | x | 44 | x | x | x | x
C[C@@H]1CN([C@H](C)CO)C(=O)Cc2cc(NS(=O)(=O)c3ccccc3)ccc2O[C@@H]1CN(C)C(=O)Nc1ccc2c(c1)OCO2 | x | 11 | 6 | x | x | x | x
CCC(=O)N(C)C[C@@H]1Oc2cc(C#CC(C)C)ccc2S(=O)(=O)N([C@@H](C)CO)C[C@H]1C | -5 | 23 | -29 | x | x | x | x
C[C@H]1CCCCO[C@H](CN(C)S(=O)(=O)c2cccs2)[C@@H](C)CN([C@@H](C)CO)C(=O)c2cc(NS(=O)(=O)c3ccccc3)ccc2O1 | -6 | 105* | -72 | 106* | 37 | -10 | -24
C[C@@H]1CN([C@H](C)CO)C(=O)c2cc(NC(=O)Nc3cccc4ccccc34)ccc2O[C@@H]1CN(C)Cc1ccc(C(F)(F)F)cc1 | 10 | 92* | -8 | 97* | 88 | 47* | 38*
COc1ccc(S(=O)(=O)Nc2cccc3c2O[C@@H](CN(C)Cc2ccc4c(c2)OCO4)[C@@H](C)CN([C@@H](C)CO)C3=O)cc1 | 3 | 79 | -6 | x | x | x | x
C[C@@H]1CN([C@@H](C)CO)C(=O)c2cccc(NC(=O)C3CCCCC3)c2O[C@H]1CN(C)Cc1ccc2c(c1)OCO2 | -11 | 45 | -41 | x | x | x | x
COc1ccc(S(=O)(=O)Nc2ccc3c(c2)C(=O)N([C@H](C)CO)C[C@H](C)[C@@H](CN(C)S(=O)(=O)c2ccc(Cl)cc2)OCCCC[C@H](C)O3)cc1 | 5 | 93 | -64 | x | x | x | x
C[C@@H]1CN([C@@H](C)CO)S(=O)(=O)c2ccc(C3=CCCCC3)cc2O[C@H]1CN(C)C(=O)c1ccncc1 | -4 | 71 | 9 | x | x | x | x
C[C@@H]1CN([C@@H](C)CO)C(=O)Cc2cc(NS(=O)(=O)c3ccc(F)cc3)ccc2O[C@@H]1CN(C)Cc1ccc(-c2ccccc2)cc1 | x | 55 | 12 | x | x | x | x
COCC(=O)Nc1ccc2c(c1)OC[C@@H](C)N(Cc1ccccc1)C[C@@H](C)[C@H](OC)CN(C)C2=O | 11 | x | -39 | x | x | x | x
CN1CCN(C(=O)c2cc3c(c(-c4cccc(-c5ccc(C#N)cc5)c4)n2)[C@@H](CCO)N([S@](=O)C(C)(C)C)C3)CC1 | x | 37 | 22 | x | x | x | x
C[C@@H]1CCCCO[C@H](CN(C)C(=O)Nc2ccc(C(F)(F)F)cc2)[C@@H](C)CN([C@@H](C)CO)C(=O)c2cc(NC(=O)CCC(F)(F)F)ccc2O1 | -3 | 94 | -73 | x | x | x | x
CN1[C@@H]2Cn3c(ccc(C4=CCCCC4)c3=O)[C@H]1[C@@H](C(=O)NCc1cc(F)cc(F)c1)[C@@H]2CO | 1 | 40 | x | x | x | x | x
COc1ccc(NC(=O)Nc2ccc3c(c2)C(=O)N([C@@H](C)CO)C[C@@H](C)[C@@H](CN(C)S(=O)(=O)c2ccc(Cl)cc2)OCCCC[C@@H](C)O3)cc1 | -6 | 121* | -53 | 105* | 47 | 4 | -5
CC(C)CC#Cc1ccc2c(c1)O[C@H](CN(C)C(=O)C1CCCCC1)[C@@H](C)CN([C@H](C)CO)S2(=O)=O | 18 | 118* | -39 | 106* | 107* | 13 | 105*
N#Cc1cccc(-c2ccc([C@@H]3[C@H](CO)N4CCCCN(C(=O)Nc5ccccc5)C[C@@H]34)cc2)c1 | 37 | 98* | -17 | 108* | 88 | 36* | 106*
C[C@@H]1CCCCO[C@H](CN(C)Cc2ccncc2)[C@H](C)CN([C@@H](C)CO)C(=O)c2cc(NC(=O)c3ccccc3)ccc2O1 | -3 | 12 | -32 | x | x | x | x
CC(=O)N1[C@H](CO)[C@@H](c2ccccc2)[C@H]1CN(C)S(=O)(=O)c1ccccc1 | -7 | -13 | 0 | x | x | x | x
CN1c2ccc(Br)cc2[C@H]2[C@H](CCN2C(=O)Nc2ccc(F)cc2)[C@H]1CO | 2 | 72 | -52 | x | x | x | x
CN1c2ccc(-c3cccc(F)c3)cc2[C@@H]2[C@@H](CCN2C(=O)C2CCOCC2)[C@H]1CO | -6 | 59 | 3 | x | x | x | x
CC(C)NC(=O)N1CCCCN2[C@@H](CO)[C@H](c3ccc(C#Cc4ccccc4)cc3)[C@@H]2C1 | 26 | 106* | -23 | 108* | 78 | 27 | 105*
SMILES | C diff HTS | T cruzi growth-1 | Pf Dd2 growth | T cruzi growth-2 | T cruzi growth-3 | 3T3 cytotox | 3T3 cytotox 2
COc1ccc(CNC(=O)c2cc3c(c(-c4cccc(-c5ccc(C#N)cc5)c4)n2)[C@@H](CCO)N([S@](=O)C(C)(C)C)C3)cc1 | x | 98* | -53 | 111* | 107* | 21 | 38*
COCC(=O)N1[C@H](CO)[C@@H](c2ccc(C#CCC3CCCC3)cc2)[C@@H]1C#N | -12 | 60 | -9 | x | x | x | x
C[C@H]1CCCCO[C@@H](CN(C)C(=O)c2ccccc2)[C@@H](C)CN([C@@H](C)CO)C(=O)c2cc(NC(=O)c3ccncc3)ccc2O1 | x | 20 | -40 | x | x | x | x
C[C@@H]1CN([C@H](C)CO)C(=O)c2cc(NS(=O)(=O)c3cn(C)cn3)ccc2O[C@@H]1CN(C)C(=O)Nc1ccc(F)cc1 | x | 47 | 46 | x | x | x | x
COc1ccc(NC(=O)Nc2ccc3c(c2)C(=O)N([C@@H](C)CO)C[C@@H](C)[C@H](CN(C)C(=O)C2CCCCC2)OCCCC[C@H](C)O3)cc1 | -6 | 65 | -33 | x | x | x | x
CO[C@@H]1CN(C)C(=O)c2ccc(NC(=O)Nc3cccc(Cl)c3)cc2OC[C@H](C)NC[C@@H]1C | x | 14 | -26 | x | x | x | x
C[C@@H]1CN([C@@H](C)CO)S(=O)(=O)c2ccc(C3=CCCC3)cc2O[C@H]1CN(C)C(=O)Cc1ccncc1 | -1 | 98* | -66 | 80 | 15 | -7 | 23
CC(C)NC(=O)N(C)C[C@H]1Oc2cc(-c3ccncc3)ccc2S(=O)(=O)N([C@H](C)CO)C[C@H]1C | 0 | 109* | 0 | 68 | 28 | 4 | 32*
C/C=C/c1ccc([C@@H]2[C@H]3CN(S(=O)(=O)c4ccc(OC)cc4)CCCCN3[C@H]2CO)cc1 | 6 | u | -11 | 103* | 82 | 29 | 68*
Cc1ccccc1-c1ccc2c(c1)O[C@@H](CN(C)C(=O)Nc1ccc(C(F)(F)F)cc1)[C@H](C)CN([C@H](C)CO)S2(=O)=O | 36 | 101* | -45 | 92 | 98* | 51* | 104*
C[C@@H]1CCCCO[C@H](CN(C)C(=O)Nc2ccc(F)cc2)[C@@H](C)CN([C@H](C)CO)C(=O)c2cc(NC(=O)NC3CCCCC3)ccc2O1 | 5 | -8 | 17 | x | x | x | x
C[C@@H]1CN([C@H](C)CO)C(=O)CCCn2cc(nn2)CO[C@@H]1CN(C)Cc1cccc2c1OCCCO2 | 1 | 64 | 4 | x | x | x | x
